Article PMC11624278

Assays:
Assay in all cases: cross-link between two proteins; affinity purification or IP with mass spectrometry; cross-linking mass spectrometry
Calreticulin = Calreticulin (UniProt P14211)
Integrin alpha-3 = Integrin alpha-3 (UniProt Q62470)
Integrin alpha-5 = Integrin alpha-5 (UniProt P11688)

Measured: listed as a hit

UniProt P14211, sequence (P14211 whole entry): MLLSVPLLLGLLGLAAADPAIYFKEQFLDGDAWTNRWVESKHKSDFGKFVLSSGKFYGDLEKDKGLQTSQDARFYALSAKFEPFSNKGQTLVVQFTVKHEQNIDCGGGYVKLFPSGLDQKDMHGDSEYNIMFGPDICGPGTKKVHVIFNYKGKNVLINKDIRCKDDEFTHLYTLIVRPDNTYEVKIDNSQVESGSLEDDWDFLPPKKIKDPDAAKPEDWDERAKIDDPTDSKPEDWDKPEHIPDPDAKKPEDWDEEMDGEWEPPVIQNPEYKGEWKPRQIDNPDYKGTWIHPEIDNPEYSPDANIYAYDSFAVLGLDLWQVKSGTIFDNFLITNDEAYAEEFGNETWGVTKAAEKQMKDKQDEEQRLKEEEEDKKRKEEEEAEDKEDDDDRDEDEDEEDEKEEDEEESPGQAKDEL
UniProt P11688, sequence (P11688 whole entry): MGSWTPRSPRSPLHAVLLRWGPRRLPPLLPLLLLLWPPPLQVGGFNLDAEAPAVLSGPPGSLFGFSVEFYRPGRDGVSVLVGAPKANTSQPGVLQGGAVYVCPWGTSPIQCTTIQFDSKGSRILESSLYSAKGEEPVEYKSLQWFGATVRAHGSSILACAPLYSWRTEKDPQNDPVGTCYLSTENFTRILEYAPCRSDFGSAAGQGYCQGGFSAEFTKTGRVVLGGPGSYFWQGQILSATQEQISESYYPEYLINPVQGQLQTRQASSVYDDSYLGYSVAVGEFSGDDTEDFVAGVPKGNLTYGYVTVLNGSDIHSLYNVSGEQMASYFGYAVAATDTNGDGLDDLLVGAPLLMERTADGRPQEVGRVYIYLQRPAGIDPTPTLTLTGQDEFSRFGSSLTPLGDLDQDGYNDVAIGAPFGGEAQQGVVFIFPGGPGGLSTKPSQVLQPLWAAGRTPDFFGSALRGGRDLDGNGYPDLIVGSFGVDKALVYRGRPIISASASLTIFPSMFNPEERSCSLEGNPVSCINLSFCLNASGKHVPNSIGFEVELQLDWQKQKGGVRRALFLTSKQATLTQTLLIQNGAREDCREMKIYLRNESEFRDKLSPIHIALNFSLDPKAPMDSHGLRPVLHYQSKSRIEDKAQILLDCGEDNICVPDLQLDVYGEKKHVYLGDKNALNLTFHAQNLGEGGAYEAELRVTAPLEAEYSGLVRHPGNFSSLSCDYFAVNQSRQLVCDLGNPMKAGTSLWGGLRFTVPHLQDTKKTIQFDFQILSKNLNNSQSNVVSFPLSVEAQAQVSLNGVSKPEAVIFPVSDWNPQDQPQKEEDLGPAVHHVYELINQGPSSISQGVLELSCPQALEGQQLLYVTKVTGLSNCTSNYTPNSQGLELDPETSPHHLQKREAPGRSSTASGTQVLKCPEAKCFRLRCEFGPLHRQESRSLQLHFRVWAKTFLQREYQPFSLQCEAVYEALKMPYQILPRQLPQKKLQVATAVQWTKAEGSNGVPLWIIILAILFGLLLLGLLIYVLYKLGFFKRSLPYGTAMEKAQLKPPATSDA
UniProt Q62470, sequence (Q62470 whole entry): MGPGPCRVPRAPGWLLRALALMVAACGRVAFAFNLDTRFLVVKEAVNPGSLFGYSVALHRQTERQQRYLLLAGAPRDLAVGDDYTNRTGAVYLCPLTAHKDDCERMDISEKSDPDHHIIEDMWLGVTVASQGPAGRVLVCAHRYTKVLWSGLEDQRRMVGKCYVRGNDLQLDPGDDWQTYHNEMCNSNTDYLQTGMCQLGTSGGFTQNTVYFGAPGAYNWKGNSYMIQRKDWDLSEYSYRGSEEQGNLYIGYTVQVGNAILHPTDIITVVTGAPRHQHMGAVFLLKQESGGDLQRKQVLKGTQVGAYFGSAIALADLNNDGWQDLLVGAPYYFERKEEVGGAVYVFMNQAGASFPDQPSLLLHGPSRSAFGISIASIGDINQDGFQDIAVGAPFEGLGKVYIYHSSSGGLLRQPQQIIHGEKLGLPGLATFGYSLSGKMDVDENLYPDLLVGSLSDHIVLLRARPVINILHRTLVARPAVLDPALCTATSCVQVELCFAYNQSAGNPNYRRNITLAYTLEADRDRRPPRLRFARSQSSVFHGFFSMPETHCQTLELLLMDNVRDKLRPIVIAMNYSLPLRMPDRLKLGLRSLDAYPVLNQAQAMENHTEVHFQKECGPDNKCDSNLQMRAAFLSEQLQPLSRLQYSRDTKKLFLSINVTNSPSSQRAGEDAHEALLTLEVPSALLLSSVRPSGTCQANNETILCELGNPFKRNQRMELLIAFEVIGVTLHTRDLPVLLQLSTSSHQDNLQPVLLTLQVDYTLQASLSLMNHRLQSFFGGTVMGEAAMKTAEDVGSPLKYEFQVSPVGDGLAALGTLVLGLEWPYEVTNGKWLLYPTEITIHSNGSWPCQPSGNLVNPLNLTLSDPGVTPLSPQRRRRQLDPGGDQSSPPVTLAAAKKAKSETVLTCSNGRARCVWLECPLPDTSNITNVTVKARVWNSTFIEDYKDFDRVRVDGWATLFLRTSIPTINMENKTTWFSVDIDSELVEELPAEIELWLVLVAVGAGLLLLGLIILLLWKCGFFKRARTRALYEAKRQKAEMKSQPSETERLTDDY

Integrin beta-1, P09055
yes: all assays above
